Pf growth 96h = Primary qHTS for delayed death inhibitors of the malarial parasite plastid, 96 hour incubation. P. falciparum luciferase reporter growth, 96 h. Potency, µM (titrated, usually from 28.7 µM), usual class: inhibitors. actives 6.9% (n = 320,000)
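96 h incubation, 37 C, 5% CO2, of luciferase-reporter P. falciparum-infected RBCs (2% hematocrit, 0.05% parasitemia final) with test compounds; endpoint luminescence.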
Pf growth 48h = Primary qHTS for delayed death inhibitors of the malarial parasite plastid, 48 hour incubation; P. falciparum luciferase growth in erythrocytes, 48 h; Potency, µM (titrated, usually from 28.7 µM), most hits filed as inhibitors; actives 5.9% (n = 310,000)
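Parasite viability was followed by luminescence of a genomically integrated firefly luciferase. Cultures held 0.1% parasitemia at 2% hematocrit (final), incubated under 5% CO2 at 37 C.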
HCMV antiviral = qHTS Assay for inhibitors of the human cytomegalovirus (HCMV); HFF cells, HCMV-luciferase reporter, 72 h; stronger effect = lower value; activity change, negative = inhibition, % at 57.5 µM; actives 4.5% (n = 410,000); AID 1259415, 2018; in the data active = activity change below about -60%; inconclusive = no clear call, values can overlap the other calls; inactive = above about -39%
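Screen run at 2 compound doses on HFFs infected with reporter HCMV, MOI 1 PFU/cell. Luciferase activity from cell lysates at 72 h post infection gave inhibition relative to buffer-only and Salinomycin wells.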
HCV inhibitor = qHTS Assay for Inhibitors of Hepatitis C Virus (HCV); AID 651820, 2012; Huh7.5.1 HCVcc-Cre infection, luciferase reporter, 44 h; actives 3.4% (n = 340,000); Potency, µM (series often up to 41.8 µM), hits mostly inhibitors
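Cells (1,000/well) were plated 4 h before compound, then infected with HCVcc-Cre virus (~0.5 moi). After 44 h further culture, infection was read as luciferase luminescence following a 15 min substrate incubation at room temperature.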
A number is an active result; . = inactive; ? = inconclusive; / = no result given; ! = repeats disagree; [ ] = another dose, or the depositor's remark. Sampled rows, rich in hits. Any-hit rate of the full collection: about 13%. Unless noted, calls follow the shape of the dose curve; as a rule, active = well fitted inhibition curve with a large enough effect; inconclusive = small, poorly fitted or top-dose-only effect, or another doubt; inactive = no such curve, though single readings can be large or run the other way.

SMILES	Pf growth 96h	Pf growth 48h	HCMV antiviral	HCV inhibitor
CCOc1ccccc1C(=O)NC1CC2CCCC(C1)N2Cc1nnnn1Cc1ccco1 (centres undefined)	?	12µM	?	?
CN(CC1CCN(CCc2cccc(C(F)(F)F)c2)CC1)C(=O)c1ccccc1	?	.	.	.
COc1ccccc1S(=O)(=O)Cc1ccc(C(=O)N2CCN(c3cc(Cl)ccc3C)CC2)o1	/	/	.	/
O=C(Nc1ccccc1)N1CC(=O)N2[C@@H](CO)[C@H](c3ccc(Br)cc3)[C@@H]2C1	/	/	.	/
COc1ccc(C(NC(=O)N2CC(C)OC(C)C2)C(Cl)(Cl)Cl)cc1F (centres undefined)	3.29µM	13.1µM	.	?
Cc1ccc(C)c(Cn2c3ccccc3c3cnn(CC(=O)NC4CCC(C)CC4)c(=O)c32)c1 (centres undefined)	/	/	.	/
CCCCCCc1cc2cc(C(=O)OCC)c(=O)oc2cc1O	1.5µM	1.7µM	.	.
CC(C(=O)Nc1cccc(Br)c1)c1ccc([N+](=O)[O-])cc1 (centres undefined)	?	10µM	?	?
COc1cc(C(C)=O)ccc1OCC(O)CN1CCN(c2cc(C)cc(C)c2)CC1 (centres undefined)	?	.	.	13µM
Cc1ccc(-n2nc(C)c3c(C)c(CCC(=O)NC(C)c4ccccc4)c(C)nc32)cc1 (centres undefined)	9.28µM	/	.	.
CCOC(=O)c1cc(S(=O)(=O)Nc2ccc(OC)c(Cl)c2)[nH]n1	/	/	.	/
C[C@@H]1C[C@@H]([C@H](O)CC2CC(=O)NC(=O)C2)C(=O)[C@@H](C)C1	0.1µM	0.1µM	-76	1.3µM
CC(Oc1ccc(F)cc1)C(=O)N1CCC(c2nc3ccccc3s2)CC1 (centres undefined)	/	/	.	/
COc1ccc(CCNC(=O)CCCn2nc(C)c3sc4ccccc4c3c2=O)c(OC)c1	/	/	.	/
Cn1nnc2c[n+](CC(=O)c3ccc(Cl)cc3)cc(Br)c21	.	.	-96	?
O=C(Nc1nnc(-c2ccccc2)s1)c1ccc(F)cc1	.	.	.	?
CC(C)Cn1c(=O)c2ccccc2n2c(CCC(=O)NCc3ccc(Cl)cc3)nnc12	/	/	.	/
CCCCCCc1cc2cc(C(=O)Nc3cccc(OC)c3)c(=O)oc2cc1O	.	?	-88	?
O=C1C=C(N2CCCCC2)c2ccccc2C1=O	/	/	-97	7.1µM
Cc1ccc(OCC(=O)Nc2ccc3nc(SCC(=O)N4CCCC4)sc3c2)cc1	/	/	.	/
O=[N+]([O-])c1ccc2nc(CCCO)[nH]c2c1	?	.	.	.
Cc1cc(C)nc(Nc2nc(C(N)Cc3ccc(Cl)cc3)cs2)n1 (centres undefined)	/	/	.	/
COc1cc(O)c(C(CC(=O)N2CCOCC2)c2ccc(N(C)C)cc2)c(OC)c1 (centres undefined)	.	?	.	.
CC(C)C(=O)Nc1ccc(C(=O)N/N=C/c2cc(Br)cc(Br)c2O)cc1	?	?	-78	?
COc1cccc(NC(=O)N2CCc3nc(Nc4cc(Cl)cc(Cl)c4)ncc3C2)c1	/	/	-67	/
SMILES	Pf growth 96h	Pf growth 48h	HCMV antiviral	HCV inhibitor
COc1ccc(NS(=O)(=O)c2ccc3c(c2)N(C(C)=O)CC(C)S3)c(OC)c1 (centres undefined)	?	.	-85	11µM
COc1ccc([C@@H]2[C@@H]3C(=O)N(C(C)(C)C)C(=O)[C@@H]3[C@]3(Cc4ccccc4)C(=O)N(c4cccc(F)c4)C(=O)N23)cc1	9.28µM	?	.	.
CC(=O)N1c2ccc(C)cc2C(c2ccccc2)CC1C (centres undefined)	?	7.4µM	.	.
Cc1nn2c(-c3ccco3)nnc2c2ccccc12	.[5.75 µM]	.	.	?
Cc1cccc(C(=O)N2CCN(c3ccccn3)CC2)c1	.	.	.	.
CC(=O)Nc1sc(C)c(C)c1C(=O)OCC(=O)N(CC(C)C)c1c(N)n(Cc2ccccc2)c(=O)[nH]c1=O	?	?	.	5µM
COc1ccc(CNc2ccc(Cl)cc2)cc1Cn1ccnc1	.	?	.	?
COc1ccc(C(NC(=O)CC(C)C)NC(=O)CC(C)C)cc1OC	10µM	.	.	.
